Test results: PubChem BioAssay AID686979 (National Center for Advancing Translational Sciences (NCATS), 2013)
Where “and” joins values, the source holds several entries; their conditions need not be identical. Identical values can stand only once. The whole screen tested about 420,000 compounds, of which about 50,000 (12%) were called active. Entries that show only a call come without a potency. About 26% were inconclusive and are not listed. For the sample, actives were picked, then their nearest neighbours and some compounds at random. A number with no mark means an inactive call. The call rests on the fitted dose curve; in most records, active means well fitted inhibition curve with a large enough effect; inconclusive means small, poorly fitted or top-dose-only effect; inactive means flat fitted curve, though single readings scatter.

Experiment: qHTS for Inhibitors of human tyrosyl-DNA phosphodiesterase 1 (TDP1): qHTS in cells in presence of CPT; further: nearly all actives have a fitted effect of over 55% in size
Settings: chicken DT40 Tdp1-/-;hTDP1 cells + 20 nM CPT, ATP luminescence, 48 h; series mostly up to 46.2 µM
Outline: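 Chicken DT40 Tdp1-/- cells stably complemented with human TDP1 were seeded at 400 cells/well in medium containing 20 nM camptothecin, exposed to pin-transferred compounds, and grown at 37 °C for at least 48 hr. Viability was read as ATP luminescence.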
Potency means the concentration at half of the fitted maximal effect.

SMILES	Potency	activity change, negative = growth inhibition
COc1ccc(CCNC(=S)N2CCN(S(=O)(=O)c3ccc(F)cc3)CC2)cc1	inactive	–
COc1ccc(C(=O)Nc2ccc(CN3CCOCC3)cc2)cc1	inactive	–
Cc1cc2nc(-c3ccco3)c(Cc3cccc(F)c3)n2c(C)c1Br	16.4 µM (active)	–
CC(C)C[C@H](NC(=O)C1CC(=O)N(c2ccc3c(c2)OCCO3)C1)C(=O)NC1CCCC1 (stereo partly specified)	inactive	–
CCOc1ccc(S(=O)(=O)NCCC(=O)NNC(=O)c2ccc(F)cc2)cc1	inactive	–
CCn1c(SCC(=O)Nc2nccs2)nnc1-c1ccco1	inactive	–
Cc1cc(S(=O)(=O)NC2CCCC2)ccc1-n1cnnn1	inactive	–
CCOc1ccc(C(=O)c2cn(Cc3ccccc3OC)c3ccc(F)cc3c2=O)cc1	16.4 µM (active)	–
CCCCn1c(=N)c(S(=O)(=O)c2ccccc2)cc2c(=O)n3cccc(C)c3nc21	inactive	–
Cc1cc(OCC(=O)Nc2c(C)n(C)n(-c3ccccc3)c2=O)ccc1[N+](=O)[O-]	inactive	–
O=C(C1CCN(S(=O)(=O)c2cnc[nH]2)CC1)N1CCN(Cc2ccc3c(c2)OCO3)CC1	20.6 µM (active)	–
CCOC(=O)N1CCN(C(=O)CSc2nc(C)nc3c2c(=O)n(C)c(=O)n3C)CC1	inactive	–
COc1cccc(C(=O)OCC(=O)c2[nH]c(C)c(C(C)=O)c2C)c1	inactive	–
COc1ccc([C@@H]2[C@@H]3C(=O)N(C(C)(C)C)C(=O)[C@@H]3[C@]3(Cc4ccccc4)C(=O)N(c4cccc(Br)c4)C(=O)N23)cc1	inactive	–
Cc1nn(C)c(Cl)c1CN1CCC(n2nccc2NC(=O)C2CCCC2)CC1	inactive	–
C=C1C([C@@]2(C)C(OC(C)=O)CC(=O)O[C@@](C)(COC(C)=O)C2CC(=O)OC)C(OC=O)C(OC(=O)C(O)C(C)CC)[C@]2(C)C(c3ccoc3)CC(=O)C12O (stereo partly specified)	2.59 µM (active)	–
COC(=O)c1ccc(NC(=O)CSc2nnc(C3CC3)n2C)cc1	inactive	–
COc1ccc(CC(NC(C)=O)C(=O)N2CCN(C(=O)Nc3cccc(Cl)c3)CC2)cc1OC (stereo unspecified)	inactive	–
CCOc1ccccc1C1CC(c2cccc(NS(C)(=O)=O)c2)=NN1C(=O)c1ccccc1 (stereo unspecified)	inactive	–
CN1CCN(S(=O)(=O)c2ccc(N3CCN(c4ccccc4O)CC3)c([N+](=O)[O-])c2)CC1	23.1 µM (active)	–
O=C(c1csnn1)N1CCC2(CC1)CN(c1ncccn1)C2	inactive	–
COc1ccc(-c2nnc(SCC(=O)Nc3cccnc3Cl)n2C)cc1	inactive	–

SMILES	Potency	activity change, negative = growth inhibition
O=c1cc(CSc2ncn[nH]2)[nH]c2ccc(F)cc12	inactive	–
COc1ccc(C(=O)CCC(=O)Nc2ccc(Cl)cc2)cc1	inactive	–
COc1ccc(S(=O)(=O)NCCCc2ccccc2)cc1	inactive	–
CC(Nc1nc(N2CCN(CCO)CC2)nc2ccccc12)c1ccccc1 (stereo unspecified)	inactive	–
CC(=O)c1c(-c2ccccc2)c2ccccc2[nH]c1=O	inactive	–
O=C(c1ccc(Br)cc1)N(Cc1cccs1)c1ccc(F)cc1	inactive	–
Cn1ccsc1=NC(=O)c1cc(S(=O)(=O)N2CCOCC2)ccc1Cl	inactive	–
O=C(Nc1cccc2ccccc12)NC1CC1	inactive	–
COc1cccc2c1OCC(CN1CCN(C3CCCCC3)C(CCO)C1)=C2 (stereo unspecified)	inactive	–
Cc1[nH]n(-c2ccc([N+](=O)[O-])cc2)c(=O)c1C=NCCN1CCN(C(=O)c2ccccc2F)CC1	9.2 µM (active)	–
Cc1nn(CC(=O)NC2CCCCC2)c(=O)c2cccn12	inactive	–
CCCCCCCC[n+]1cccc(C(=O)N2c3c(nc(N)[nH]c3=O)NC(C)C2C)c1 (stereo unspecified)	inactive	–
Cc1ccc(C(=O)Nc2ccn(C)n2)cc1	inactive	–
C=CCn1c(SCC(=O)NCC2CCCO2)nc2sc(C)c(C)c2c1=O (stereo unspecified)	inactive	–
CC(C)OC(=O)c1ccc(NCc2cc(O)ccc2O)cc1Cl	2.91 µM (active)	–
O=C(NCC(c1cccnc1)N1CCc2ccccc21)c1cccc(C(F)(F)F)c1 (stereo unspecified)	16.4 µM (active)	–
O=C(N/N=C\c1cccnc1)c1cc(-c2ccccc2)nc2c(Cl)cccc12	10.3 µM (active)	–
CC(=NNC(=S)N1CCCCCC1)c1ccccn1	0.0092 µM (active)	–
CCc1cccc(NC(=O)c2cc(-c3ccccc3)n[nH]2)c1	inactive	–
CCOC(=O)CNC(=O)c1nn(-c2cccc(OC)c2)c(=O)c2ccccc12	inactive	–
COc1ccc(Nc2ncnc3sc(-c4ccccc4)cc23)c(OC)c1	inactive	–
Cc1cccc(NC(=O)C(C)SCc2ccccc2)c1 (stereo unspecified)	inactive	–

SMILES	Potency	activity change, negative = growth inhibition
C=CCn1cc(Cl)cc(C(=O)Nc2ccccc2)c1=O	inactive	–
COc1ccc(Cl)cc1NC(=O)NCC1CCN(Cc2ccccc2F)CC1	inactive	–
CCOc1ccc(C2C3=C(CCCC3=O)N(CC(=O)O)C3=C2C(=O)CCC3)cc1	inactive	–
COc1cc(NC(=O)CSc2nc3nc(C)c(Cc4ccc(C)cc4)c(C)n3n2)cc(OC)c1OC	13 µM (active)	–
O=C1NC(c2ccc(-c3ccccc3[N+](=O)[O-])o2)C(C(=O)c2ccc(Cl)cc2)C(O)(C(F)(F)F)N1 (stereo unspecified)	18.4 µM (active)	–
CCOc1ccccc1NC(=O)Cc1cccs1	inactive	–
O=C(COC(=O)c1cncc(Br)c1)Nc1ccc(S(=O)(=O)N2CCOCC2)cc1	inactive	–
CC(CCc1ccccc1)NCC(O)c1cccc([N+](=O)[O-])c1 (stereo unspecified)	inactive	–
CCCc1ccc(-c2c(C)sc(NC(=O)c3ccnn3C)c2C#N)cc1	23.1 µM (active)	–
CCc1ccc2[nH]c(=O)c(Cc3ccccc3)c(O)c2c1	inactive	–
COc1ccc2oc(C(=O)NCc3ccco3)c(C)c2c1	inactive	–
S=C(NCc1ccco1)NCc1ccccc1Cl	inactive	–
Cc1cccc(N2C(=O)c3cccnc3C2=O)c1	inactive	–
COc1ccc(O)c(/C=N/N=C/c2cccc([N+](=O)[O-])c2)c1	inactive	–
NC(=S)NN=Cc1ccc(OC(=O)COc2cc(Cl)c(Cl)cc2Cl)cn1	6.51 µM (active)	–
Cn1c(CCNS(=O)(=O)c2ccc(F)cc2)nnc1SCc1cccnc1	inactive	–
O=C(NCCC1CCCCN1S(=O)(=O)c1cccs1)C(=O)Nc1ccc(F)cc1F (stereo unspecified)	2.91 µM (active)	–
c1ccc2c(CNn3cnnc3)cccc2c1	inactive	–
C=CCn1c(C23CC4CC(CC(C4)C2)C3)n[nH]c1=S	inactive	–
CCNC(=S)Nc1cccc(Cl)c1C	inactive	–
Cc1ccc(S(=O)(=O)c2nnn3c2nc(N2CCN(c4ccccn4)CC2)c2ccccc23)cc1	inactive	–
CCC(c1nnnn1Cc1ccco1)N(CCc1ccccc1)Cc1cc2ccc(OC)cc2[nH]c1=O (stereo unspecified)	23.1 µM (active)	–

SMILES	Potency	activity change, negative = growth inhibition
CN1C(=O)/C(=C/C=C2\SCCN2C)OC1=S	inactive	–
Cc1ccc(NC(=O)CSc2nc3c(c(=O)[nH]2)CN(Cc2ccc4c(c2)OCO4)CC3)cc1C	inactive	–
COCc1c(C(=O)NC2CCCCC2)cnn1-c1nccc(-c2ccccc2OC)n1	–	5.12% [at 9.04 µM]
CCOc1ccccc1NC(=O)Cn1nnc(C(=O)NCc2cccs2)c1N	5.2 nM (active) and 130 nM (active)	–
O=C(Cn1[nH]c(=O)c2ccccc2c1=O)Nc1cccc(-c2nnc3n2CCCCC3)c1	inactive	–
CC(C)CCNC(=O)CSc1nc2ccccc2nc1Cc1ccc(Cl)cc1	inactive	–
Cc1c(Br)cc(C(=O)N2CCCCCC2)c(C)c1C	inactive	–
COc1ccc2c(C)cc(SCC(=O)NCC3CCCO3)nc2c1 (stereo unspecified)	inactive	–
CS(=O)(=O)Nc1ccccc1C(=O)OCC(=O)NC1CC1	inactive	–
Clc1ccc2nc(CSc3ccccc3)cn2c1	inactive	–
CCc1ccc2c(c1)C1(NN=C(c3ccccc3)S1)C(=O)N2 (stereo unspecified)	2.91 µM (active)	–
O=C(NC1CCCCC1)c1ccc(CNc2c(N3CCOCC3)c(=O)c2=O)cc1	inactive	–
COC(=O)C1=CN(Cc2ccc(OC)c(OC)c2)C=C(C(=O)OC)C1c1cccs1	inactive	–
C=CCC[C@@H](CCCCC)OC(=O)/C=C/[C@@H](O)[C@H](O)C[C@H](O)CC=C	23.1 µM (active)	–
CC(OC(=O)CNC(=O)c1ccc(Cl)c([N+](=O)[O-])c1)C(=O)NCc1ccco1 (stereo unspecified)	inactive	–
CC(NC(=S)Nc1ccccc1)C(c1cccs1)N1CCOCC1 (stereo unspecified)	inactive	–
Cc1ccc(-c2noc(CC(c3ccccc3)c3ccccc3)n2)cc1	inactive	–
Cc1nc2ccccc2cc1O	inactive	–
O=C1O/C(=C\c2ccc(O)cc2)C(O)=C1c1ccc(O)cc1	inactive	–
CC(C)CCNC(=O)CC1C(=O)N(Cc2ccccc2)C(C)c2nc3ccccc3n21 (stereo unspecified)	inactive	–
CCOC(=O)C1=C(CC)Nc2ccccc2N=C1NC(=O)c1cccc(S(=O)(=O)N2CCCC2)c1	inactive	–
O=C(Nn1cnc2ccccc2c1=O)c1ccccc1	inactive	–

SMILES	Potency	activity change, negative = growth inhibition
Cc1csc(SCC(=O)Nc2ccc(C)c(S(=O)(=O)N(C)C)c2)n1	inactive	–
COc1ccc(NC(=O)Cn2c(=O)cc(C)c3c(C)nn(-c4cccc(Cl)c4C)c32)cc1OC	inactive	–
CCc1ccc(-c2nn(-c3ccccc3C)cc2C(=O)N2CCN(C3CCS(=O)(=O)C3)CC2)cc1 (stereo unspecified)	inactive	–
CCc1ccc(C(=O)COC(=O)c2ccco2)cc1	inactive	–
Nc1nc(SCc2ccc([N+](=O)[O-])cc2)c2ncn(C3OC(CO)C(O)C3O)c2n1 (stereo unspecified)	inactive	–
CN(C(=O)c1ccc(NC(=O)Cc2cccc(NC(=O)C3CCN(C(=O)c4ccccc4)CC3)c2)cc1)C1CC1	inactive	–
Cc1ccc(Cn2c(CCCNC(=O)C3CCCCC3)nc3ccccc32)cc1	16.4 µM (active)	–
O=C(NCCS(=O)(=O)N1CCN(c2ccccc2)CC1)c1cc(=O)c2ccccc2o1	inactive	–
COc1cccc(C(=O)Nc2nnc(S(=O)(=O)N(C)c3ccccc3)s2)c1	inactive	–
Cc1c(C)c2c(OCC(=O)N[C@@H](C(=O)O)c3ccccc3)cc3c(c2oc1=O)CCC(C)(C)O3	inactive	–
CN1CCN(c2ccc(S(=O)(=O)N3CCCCC3)cc2NC(=O)Cc2ccccc2F)CC1	inactive	–
Cc1ccc(C(=O)N/C(=C\c2cn(S(=O)(=O)N(C)C)c3ccccc23)C(=O)N2CCCC2)cc1	inactive	–
Cc1cn(C)c(=O)n(C)c1=O	inactive	–
CC(OC(=O)CN1C(=O)C2CCCCC2C1=O)C(=O)Nc1ncc(Cl)cc1Cl (stereo unspecified)	inactive	–
CC(=O)N1CCN(S(=O)(=O)c2cccc(C(=O)NC3CCC(C)CC3)c2)CC1 (stereo unspecified)	inactive	–
Cc1ccc(CNS(=O)(=O)c2ccc(-c3cc(C(F)(F)F)on3)s2)cc1	inactive	–
CCC(C)(C)NC(=O)C1c2ccccc2Oc2ccccc21	inactive	–
O=C(CSc1nc(-c2ccco2)cc(C(F)(F)F)n1)NCc1cccs1	inactive	–
